Experimental data from PubChem BioAssay (NCI).
About 83,000 compounds went through this panel and 20% of them were active in at least one assay; those are over-represented in the sample as a whole.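 Testing used 96-well plates and a 48-hour single-concentration exposure. Example: -40 means 40% of the starting cells died.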 Unmarked numbers belong to inactive results. Active and inactive are the calls of the source. The calls were made as follows: active = growth percent below 10; inactive = the rest.

Experiments:
Experiment in all cases: NCI-60 one-dose screen, 48 h (100 = growth as untreated, 0 = no growth, -100 = all killed)
SK-MEL-2 melanoma = details: 10 µM unless noted
SN12C renal = details: 10 µM unless noted
UO-31 renal = details: 10 µM unless noted
ACHN renal = details: 10 µM unless noted
A498 renal = details: 10 µM unless noted
CCRF-CEM leukemia = details: 10 µM unless noted
MOLT-4 leukemia = details: 10 µM unless noted
SR leukemia = details: 10 µM unless noted
RPMI-8226 leukemia = details: 10 µM
OVCAR-8 ovarian = details: 10 µM unless noted
OVCAR-5 ovarian = details: 10 µM unless noted
SK-OV-3 ovarian = details: 10 µM
IGROV1 ovarian = details: 10 µM unless noted
OVCAR-3 ovarian = details: 10 µM unless noted
HS 578T breast = details: 10 µM unless noted
NCI/ADR-RES ovarian = details: 10 µM unless noted
CAKI-1 renal = details: 10 µM unless noted
OVCAR-4 ovarian = details: 10 µM unless noted
TK-10 renal = details: 10 µM unless noted
EKVX NSCLC = details: 10 µM unless noted

Row | SMILES | growth (SK-MEL-2 melanoma) | growth (SN12C renal) | growth (UO-31 renal) | growth (ACHN renal) | growth (A498 renal) | growth (CCRF-CEM leukemia) | growth (MOLT-4 leukemia) | growth (SR leukemia) | growth (RPMI-8226 leukemia) | growth (OVCAR-8 ovarian) | growth (OVCAR-5 ovarian) | growth (SK-OV-3 ovarian) | growth (IGROV1 ovarian) | growth (OVCAR-3 ovarian) | growth (HS 578T breast) | growth (NCI/ADR-RES ovarian) | growth (CAKI-1 renal) | growth (OVCAR-4 ovarian) | growth (TK-10 renal) [%] | growth (EKVX NSCLC) [%]
1 | NC(=O)c1cc(Cl)ccc1NC(=O)COc1ccccc1 | 49.7% | 64.3% | 58.3% | 58.4% | 83.5% | 23.2% | 34.7% | 23% | 44.5% | 60.1% | 80.5% | 62.8% | 54.5% | 27.2% | 54.7% | 31.4% |  |  |  | 
2 | C[C@@H](Oc1cc(-c2cnn(C3CC4(CCNCC4)C3)c2)cnc1N)c1c(F)ccc(Cl)c1Cl | -65.5% (active) | 22% | 13.8% | 28.2% | -6.38% (active) | -19.6% (active) | -33% (active) | -29.2% (active) | -40.1% (active) | 39.8% | 27.8% | 62.6% | 47.7% | 44.4% | 25.6% | 61.5% | 60.9% | 40.7% |  | 
3 | Cc1ccc(S(=O)(=O)N(c2ccc(Cl)cc2)c2ccc(Br)cc2C(=O)O)cc1 | 107% | 99.4% | 91.4% | 105% | 111% | 102% | 98.5% | 104% |  | 101% | 101% | 112% | 109% | 120% | 102% | 115% | 102% | 116% |  | 
4 | CN1CCn2c(c(Sc3ccc(C(=O)NO)cc3)c3ccccc32)C1=O | -43.3% (active) | -3% (active) | 59% | 36.6% | 4.23% (active) | -6.26% (active) | 1.98% (active) | 0.516% (active) | -19.9% (active) | -46.5% (active) | 24.3% | 57.4% | -44.1% (active) | -32.5% (active) | 49.3% | 64.1% | 50.5% | 14% |  | 
5 | COc1cc(C(F)(F)F)ccc1-c1cc(-c2ccc(F)cc2)n[nH]1 | 118% | 85.2% | 59.6% | 77% | 95.1% | 89.8% |  | 107% | 67.5% | 84.7% | 88.7% | 104% | 80.6% | 91.9% | 96.3% | 91.5% | 78.4% | 71.2% |  | 
6 | COc1cc(/C=C/C(=O)C2=C(/C=C/c3ccc(O)c(OC)c3)NC(=O)NC2c2ccc(O)c(OC)c2)ccc1O (stereo unspecified) | 105% | 93.6% | 84.4% | 88.2% | 101% | 69.8% | 70.3% | 79% | 76.2% | 86.3% | 94.2% | 116% | 113% | 104% | 81% | 107% | 93.9% | 93% |  | 
7 | COc1ccc(/C=C2\CN(Cc3cn(CCCNc4ccnc5cc(Cl)ccc45)nn3)C/C(=C\c3ccc(OC)c(OC)c3)C2=O)cc1OC | 27.7% | -38% (active) | 33.2% | -38% (active) | 23.5% | -15.2% (active) | -13% (active) | -11.8% (active) | -35.5% (active) | 6.8% (active) | 2.05% (active) | 36.5% | 31.7% | 12.7% | 34% | 94.4% | 31% | 21.3% |  | 
8 | C[C@@H](Oc1cc(-c2cnn(C3CC4(CNC4)C3)c2)cnc1N)c1c(Cl)ccc(F)c1Cl | 32.6% | 22.9% | 51.5% | 48.6% | 24% | 24% | 0.522% (active) | -24.6% (active) | 27.7% | 48.9% | 38.1% | 66.3% | 64.2% | 63.2% | 41.6% | 91.3% | 65.7% | 48.2% |  | 
9 | Cn1c2ccccc2c2nn(C(=O)c3ccccc3)c(=O)nc21 | 113% | 102% | 73.4% | 105% | 108% | 96.9% | 104% | 93.7% | 98.7% | 117% | 101% | 116% | 101% | 122% | 105% | 110% | 103% | 125% |  | 
10 | COC(=O)c1cc(-c2ccc(C)cc2)n(C(=O)CSc2nc3sc(C(N)=O)c(C)c3c(=O)n2Cc2ccccc2)n1 | 110% |  | 87.5% | 98.8% | -32.1% (active) | 93.2% | 95.1% | 86.9% | 94.4% | 104% | 110% | 96.8% |  | 106% | 107% |  | 97.7% | 100% | 106 | 
11 | Cc1cc(=O)oc2c1ccc1oc(C(=O)c3ccccc3)c(C)c12 | 104% | 71% | 100% | 76.9% | 82.8% | 69.1% | 76.8% | 60.3% | 69.5% | 76.2% | 104% | 109% | 102% | 85.6% | 103% | 83.3% | 77.1% | 66.8% |  | 
12 | Clc1cccc(Cl)c1Nc1ccc2nnc(-c3ccncc3)n2n1 | 104% | 95.9% | 96.1% | 105% | 90.5% | 80.7% | 96.1% | 62.4% | 93.3% | 97.6% | 102% | 109% | 93.8% | 110% | 103% | 101% | 89.2% |  |  | 
13 | CCCOC(=O)c1ccc2c(c1)[N+](=O)C(C(=O)c1ccccc1)=C(C(F)(F)F)[N+]2=O | -87.6% (active) | -92.3% (active) | -89% (active) | -91.8% (active) | -90.9% (active) | -64.4% (active) |  | -41.4% (active) |  | -86% (active) | -87.7% (active) | -99.9% (active) | -74.4% (active) | -95.3% (active) | -52% (active) | -43.1% (active) | -92.5% (active) | -73.1% (active) |  | 
14 | COC(=O)[C@H]1CCCN1C(=O)[C@H]1CCCN1C(=O)[C@@H](Cc1c[nH]c2ccccc12)NC(=S)Nc1cc(C(F)(F)F)cc(C(F)(F)F)c1 | 93.2% | 43.2% | 41.1% | 44.3% | 56% | 36% | 21.2% | 14.4% |  | 66.8% | 76.4% | 77.2% | 22.7% | 48.3% | 12.3% | 89.9% | 28.5% | 44.6% |  | 
15 | Nc1cc2[nH]c(=O)c3ccccc3c2cc1Br |  | 72.8% | 41.2% | 93.9% | 37.7% | 81.2% | 87.3% | 61.9% | 76.9% | 77.6% | 60.6% | 87.9% | 59.6% | 72.1% | 67% | 81.7% | 54.3% | 59.2% | 45.2 | 44.7
